Pf growth 96h – P. falciparum growth inhibition at 96 hours; P. falciparum luciferase reporter growth, 96 h; actives 6.9% (n = 320,000); AID 504834; Potency, µM (doses to about 28.7 µM), hits mostly inhibitors
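Infected RBCs, 2% Hct / 0.05% parasitemia final; luciferase-reporter P. falciparum; cpd 96 h, 37 C, 5% CO2; luciferase detection reagent; luminescence.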
SARS PLpro yeast – inhibitors of SARS-CoV papain-like protease in yeast; actives 0.19% (n = 330,000); S. cerevisiae expressing SARS-CoV PLpro, growth rescue; Potency, µM (titrated, usually from 32.9 µM), most hits filed as activators; calls by dose curve; note: nearly all actives have a fitted effect of over 55% in size
Cycloheximide cs – affects cycloheximide protein synthesis inhibition readout, counter-screen; actives 12% (n = 300,000); cell reporter, cycloheximide protein synthesis inhibition counterscreen; max response, %; in the data active = max response mostly above about 13%, no sharp cut-off; inactive = mostly below about 14%; note: read at 38.3 µM for the half of the compounds with a filed dose
Shiga inhibitor – inhibitors of Shiga toxin in Vero cells; Vero cells, Shiga toxin protein synthesis inhibition reporter; inhibition, % at 38.7 µM; actives 9.2% (n = 290,000); in the data active = inhibition mostly above about 28%, no sharp cut-off; inactive = mostly below about 43%
NS1 inh – inhibitors of influenza NS1 protein function | actives 0.4% (n = 270,000) | Potency, µM (series often up to 46.1 µM); calls by dose curve; note: actives are rising curves; nearly all actives have a fitted effect of over 50% in size
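A cell-based growth assay was used: compounds that relieve NS1-induced slow growth of budding yeast raise OD600. Assay medium was yeast nitrogen base with ammonium sulphate and -URA supplement, pH 6.0, with 2% galactose.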
Pf growth 48h – P. falciparum growth inhibition at 48 hours (one generation). P. falciparum luciferase growth in erythrocytes, 48 h. Potency, µM (series often up to 28.7 µM), usual class: inhibitors. actives 5.9% (n = 310,000). AID 504832
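Growth was read as firefly luciferase luminescence after a 48 h, 37 C, 5% CO2 exposure of compounds to reporter-bearing P. falciparum cultures (0.1% parasitemia, 2% hematocrit final) in Albumax-supplemented RPMI 1640.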
Of the large screens only hits and unclear results are named; the others gave an inactive call. Compounds with a hit are over-represented: about 21% of the library has one in this group of screens. Unless noted, calls come from the whole dose curve; as a rule, active = well fitted inhibition curve with a large enough effect; inconclusive = small, poorly fitted or top-dose-only effect, or another doubt; inactive = no such curve, though single readings can be large or run the other way.

CC1CN(CCCCOc2ccc(F)cc2)CC(C)O1 (configuration not stated)	none
COc1ccc(/C=N/NC(=O)c2ccccc2OC)cc1COc1ccc(C)cc1	none
Cc1cccc(N2CC(C(=O)Nc3ccc(S(=O)(=O)Nc4nccs4)cc3)CC2=O)c1C (configuration not stated)	none
Cc1c(NC(=O)c2ccc(Cl)nc2)cccc1-c1nc2cccnc2s1	Pf growth 96h inconclusive, Pf growth 48h inconclusive
C=CCn1c(SCC(=O)Nc2ccc(C(=O)O)cc2)nc2scc(-c3ccccc3)c2c1=O	none (no result: Pf growth 96h, Cycloheximide cs, Shiga inhibitor, NS1 inh, Pf growth 48h)
Cc1ccc2oc(=O)c3cnn(CC(=O)NCCN(C)C)c3c2c1	none
Cc1cc(C)c(C(=O)/C=C/c2ccc(C(C)C)cc2)c(=O)[nH]1	Pf growth 96h inconclusive, Pf growth 48h inconclusive
COc1ccc(NC(=O)C2CCCN(C(=O)Nc3ccc(F)cc3)C2)cc1 (configuration not stated)	none
CCN1CCc2c(sc(NC(=S)NC(=O)c3ccc(Cl)cc3)c2C(N)=O)C1	Pf growth 96h inconclusive, Pf growth 48h inconclusive
COc1ccc(C(=O)c2nc3c(n2O)CCCC3)cc1OC	none (no result: Pf growth 48h)
C#CCOCCOCCOCCNc1nc(N2CCN(C(=O)Cn3cc(CC(C)O)nn3)CC2)nc(N2CCN(C(=O)[C@H]([C@@H](C)CC)n3cc(CCCN=C(N)N)nn3)CC2)n1 (some centres not stated)	Pf growth 96h 4.7µM
Cc1cc(C)c2nc(N3C(=O)C(O)=C(C(=O)c4ccco4)C3c3ccco3)sc2c1 (configuration not stated)	none
O=C1C2C(C(=O)N1/N=C/c1cc(Br)cc([N+](=O)[O-])c1O)C1C=CC2C12CC2 (configuration not stated)	Pf growth 96h 12µM, Pf growth 48h inconclusive
O=C(O/N=C\c1ccc(N2CCOCC2)c([N+](=O)[O-])c1)c1ccccc1Cl	none
O=C(COc1ccc(F)cc1F)Nc1cccnc1	none
O=C(CSc1cccc[n+]1[O-])Nc1cc(S(=O)(=O)N2CCOCC2)ccc1N1CCOCC1	Cycloheximide cs 49.4
COc1ccc(OCC(O)Cn2c(N)nc3c2c(=O)[nH]c(=O)n3C)cc1 (configuration not stated)	none
C=CCn1c(C)cc(C(=O)CSc2nc3ccccc3[nH]2)c1C	Cycloheximide cs 34, Shiga inhibitor 69
CCCN(CC(=O)Nc1ccccc1C)C(=O)C1CCN(C(=O)Nc2ccccc2)CC1	Pf growth 96h inconclusive (no result: Cycloheximide cs, Shiga inhibitor, NS1 inh)
Cc1ccc(C(=O)C(C)OC(=O)CN2C(=O)NC3(CCCC3)C2=O)cc1 (configuration not stated)	none (no result: Cycloheximide cs, Shiga inhibitor, NS1 inh)
O=C(COC(=O)CC(c1ccccc1)c1ccccc1)NCc1ccc(Cl)cc1	Pf growth 96h inconclusive, Pf growth 48h inconclusive
FC(F)(F)Oc1ccccc1-c1nnc(-c2cccc(C(F)(F)F)c2)o1	none
Cc1cc(C)cc(-n2c(C)cc(/C=N/NC(=O)c3ccncc3)c2C)c1	Pf growth 96h inconclusive, Pf growth 48h inconclusive
N/C(=N\OC(=O)CC1CCCCC1)c1ccc([N+](=O)[O-])cc1	Cycloheximide cs 18
Cc1ccc(SCC(=O)N2CCCC2)cc1	Cycloheximide cs 23.5, Shiga inhibitor 124.0
Cc1ccccc1Nc1nc(N)nc(COC(=O)c2cccc(S(=O)(=O)NCc3ccccc3)c2)n1	Pf growth 96h 13µM, Pf growth 48h inconclusive
CCCn1c(NC(=O)c2ccccc2Br)nc2ccccc21	Pf growth 96h inconclusive, Cycloheximide cs 17.9, Pf growth 48h inconclusive (no result: NS1 inh)
CCOC(=O)c1ccc(Nc2nnc(C(C)(C)C)c(=O)[nH]2)cc1	Pf growth 96h inconclusive, Pf growth 48h 5.2µM
Cn1c(CC(=O)c2ccc(Br)cc2)[n+](C)c2ccccc21	Pf growth 96h 0.738µM, Pf growth 48h 13.1µM (no result: NS1 inh)
N#C/C(=C\Nc1ccc2c(c1)OCCO2)c1nc2ccccc2[nH]1	Cycloheximide cs 60.2, Pf growth 48h inconclusive (no result: Pf growth 96h)
CCOc1ccc(Cn2c(=O)sc3ccccc32)cc1	Pf growth 96h inconclusive
Cc1nn(-c2ccccc2)c(C)c1C(=O)NCCc1ccc(Cl)cc1	none
CCOC(=O)c1[nH]c(C)c(C(=O)Nc2ccc3c(c2)CCC3)c1C	none
FC(F)(F)c1cccc(NC(=S)NCc2ccccc2)c1	Pf growth 96h 3.3µM, Pf growth 48h inconclusive
CCOc1ccc(NC(=O)CN(C)C(=O)c2c(-c3ccccc3Cl)noc2C)cc1OCC	Pf growth 96h inconclusive, Pf growth 48h inconclusive (no result: Cycloheximide cs, Shiga inhibitor, NS1 inh)
NC(=O)CSc1nc2sc(-c3ccccc3)cc2c(=O)n1N	Pf growth 96h inconclusive, Cycloheximide cs 26
O=C(NCCc1ccccc1)N1CCCC(CNS(=O)(=O)Cc2ccccc2)C1 (configuration not stated)	Cycloheximide cs 14
O=C(CNC(=O)c1ccco1)Nc1ccc(Br)cc1	Cycloheximide cs 44.9, Shiga inhibitor 60.6
CC(=O)c1ccc2c(c1)N(CCCN1CCN(CCO)CC1)c1ccccc1S2	Pf growth 96h 13µM, Pf growth 48h 13µM (no result: SARS PLpro yeast, Cycloheximide cs, Shiga inhibitor, NS1 inh)
Cc1ccc2cc(C#N)c(N3CCCN(C(=S)NCCCN(C)C)CC3)nc2c1	Pf growth 96h inconclusive, Pf growth 48h 10µM
Cc1cc(C)c(C(=O)COC(=O)c2cccc(S(=O)(=O)NCc3ccccc3)c2)cc1C	Cycloheximide cs 23
O=c1[nH][nH]c(C(F)(F)F)c1C=Nc1ccccc1Cl	none
Cc1cc(C(=O)OCC(=O)NCc2ccc(Cl)cc2)c(C)o1	none
O=C1C=C(Nc2cccc3cccnc23)c2ccccc2C1=O	Pf growth 48h 2.1µM
COc1ccc(C(=O)NC(Cn2ccnc2)C(C)(C)C)cc1OC1CCN(C(C)C)CC1 (configuration not stated)	none
CCCCCCCOc1ccc(-c2ccc(C#N)cn2)cc1	Pf growth 96h 6.6µM
O=C1OC(c2ccc(F)cc2)=N/C1=C\C=C/c1ccccc1	Pf growth 96h inconclusive
Cc1ccc(Cl)cc1N1CCN(C(CC(C)C)c2nnnn2CC2CCCO2)CC1 (configuration not stated)	Pf growth 48h inconclusive
COc1ccc(NC(=O)[C@H](CCS(C)(=O)=O)N2Cc3ccccc3C2=O)c(OC)c1	Pf growth 96h 9.28µM (no result: Pf growth 48h)
C/C(Cn1nnc([N+](=O)[O-])n1)=N\NC(=O)c1ccc(O)cc1O	Pf growth 96h inconclusive, SARS PLpro yeast inconclusive, Cycloheximide cs 69, Shiga inhibitor 72, NS1 inh inconclusive
CC(C)C(=O)Nc1ccc(N2CCN(C)CC2)c(F)c1	Cycloheximide cs 22.1
Cc1ccc(Cl)c(OCC(=O)Nc2cccnc2)c1	Cycloheximide cs 58.4, Shiga inhibitor 104.6
CCC(=O)NC(=S)Nc1ccc(NC(=O)c2ccc(Br)o2)cc1	Shiga inhibitor 111.9, Pf growth 48h inconclusive
CCCOC1CCCN(C(=O)c2ccc(OC3CCN(C(=O)CCOC)CC3)cc2)C1 (configuration not stated)	Cycloheximide cs 16
CN(C)c1ccc(C(C(=O)NC2CCCC2)N(C(=O)c2ccco2)C2CC2)cc1 (configuration not stated)	Pf growth 48h inconclusive
